According to PubChem BioAssay (NCI):
The panel holds about 79,000 compounds, 15% with a hit somewhere; the sample as a whole holds those more often. Cut-off read from the data, not from the text of the source: active = growth inhibition above about 70%; inactive = the rest.

What was measured:
[1] = NCI Yeast Anticancer Drug Screen. Data for the rad50 strain (AID 155);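 note: 0% = growth of vehicle-only cultures of the same strain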; conditions: S. cerevisiae rad50 strain growth inhibition; at 50.0 µM; active compounds read high
Procedure, shortened: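 Readout: growth inhibition relative to vehicle-treated cultures. Compound exposure was carried out in a genetically defined yeast strain deficient in DNA damage repair.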

[2] = NCI Yeast Anticancer Drug Screen. Data for the mec2-1 strain (AID 157); conditions: S. cerevisiae mec2-1 strain, at 50.0 µM, active compounds read high
Procedure, shortened: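 Using mec2-1 yeast: add compound, measure growth, express inhibition versus vehicle-treated cultures.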

[3] = NCI Yeast Anticancer Drug Screen. Data for the sgs1 mgt1 strain (AID 161);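 note: 0% = growth of cultures given vehicle only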; conditions: S. cerevisiae sgs1 mgt1 strain, at 50.0 µM, active compounds read high
Procedure, shortened: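 Growth of a repair-deficient yeast mutant was monitored after compound treatment and expressed as inhibition relative to vehicle-treated cultures.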

[4] = NCI Yeast Anticancer Drug Screen. Data for the cln2 rad14 strain (AID 165);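 note: 0% = growth equal to vehicle treated cultures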; conditions: S. cerevisiae cln2 rad14 strain, at 50.0 µM, active compounds read high
Procedure, shortened: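 Yeast strain cln2 rad14, bearing defects in cell cycle control and DNA repair, serves as the test system; values reflect growth inhibition compared with vehicle.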

[5] = NCI Yeast Anticancer Drug Screen. Data for the bub3 strain (AID 167); conditions: S. cerevisiae bub3 mutant strain, at 50.0 µM, active compounds read high
Procedure, shortened: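 Readout: yeast growth inhibition, expressed relative to vehicle-only wells. The test organism is a mutant strain from a panel with lesions in DNA repair or checkpoint genes.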

[6] = NCI Yeast Anticancer Drug Screen. Data for the mlh1 rad18 strain (AID 175); conditions: S. cerevisiae mlh1 rad18 strain growth inhibition; at 50.0 µM; active compounds read high
Procedure, shortened: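 Steps: expose repair-defective yeast to compound; measure growth; express inhibition against vehicle-treated controls.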

Measured: growth inhibition

Cc1cnc(NCCCCNc2ncc(C)c(-c3ccccc3O)n2)nc1-c1ccccc1O
inactive: [1] -5.25% | [2] 1.55% | [3] -0.55% | [4] -27.1% | [5] -3.65% | [6] 4.8%

CCOC(=O)C1CC(=O)c2cc(OC)c(OC)cc2C1c1ccc(OC)c(OC)c1 (stereo unspecified)
inactive: [1] 1.85% | [2] -14.1% | [3] 0.1% | [4] -29.7% | [5] 13.8% | [6] -26.4%

CC1=CC(C)=C(C#N)C2=S=C(c3ccccc3)C(=O)N12
inactive: [1] 6% | [2] 14.8% | [3] 22.5% | [4] 29.1% | [5] 19.9% | [6] 22.1%

O=C(O)C(C(=O)O)C1CCCCC1
inactive: [1] -14.6% | [2] -20.6% | [3] -20.6% | [4] -0.95% | [5] -6.5% | [6] -15.8%

COc1ccc(OC)c(NC(=O)Sc2c(Cl)c(Cl)nc(Cl)c2Cl)c1
inactive: [1] 18.4% | [2] 13.2% | [3] 16.2% | [4] -8.9% | [5] -0.05% | [6] -10.2%

C=CCCCCCCCCCCCC
inactive: [1] -20.1% | [2] 0% | [3] -20.8% | [4] 0.8% | [5] -21.2% | [6] -0.4%

COC1=CC(=O)C(C(C)=O)=C(O)C1=O
inactive: [1] 0.05% | [2] -7.95% | [3] -6.5% | [4] 4.7% | [5] -5.6% | [6] -4.05%

Cc1ccc(C(=O)c2c(C)cccc2C(=O)O)c(C)c1
inactive: [1] -0.95% | [2] -2.1% | [3] 8.45% | [4] 12.6% | [5] -3.85% | [6] 29.4%

Nc1ccc(/C(=N\O)c2ccccc2)cc1
inactive: [1] 19.6% | [2] 13.9% | [3] 23.9% | [4] 0.8% | [5] -2.6% | [6] 10.1%

COc1ccc(NCC(=O)Nn2c(-c3ccccc3)nc3ccccc3c2=O)cc1
inactive: [1] -37% | [2] -48.2% | [3] 4% | [4] 0.4% | [5] 4.15% | [6] -18.4%

NC(=O)[C@H]1CC2CCC1C2 (stereo partly specified)
inactive: [1] 6.75% | [2] -1.75% | [3] 3.4% | [4] 5% | [5] 11.3% | [6] 6%

NS(=O)(=O)c1ccc(NC(=O)c2cccn3c(=O)c4ccccc4nc23)cc1
inactive: [1] 6.6% | [2] 9.45% | [3] -7.6% | [4] 27.2% | [5] -0.25% | [6] 14.9%

O=CNc1cc([N+](=O)[O-])ccc1OCc1ccccc1
inactive: [1] 13.6% | [2] 1.6% | [3] -0.75% | [4] 4.6% | [5] 12.2% | [6] -21.9%

O=C1C2C3CCC(C3)C2N1Cc1ccccc1 (stereo unspecified)
inactive: [1] 5.8% | [2] -1.65% | [3] -2.15% | [4] -27.2% | [5] 13.6% | [6] -14.8%

c1ccc(CNCCCNCCCCNCCCNCc2ccccc2)cc1
inactive: [1] 7.75% | [2] -5.5% | [3] 9.4% | [4] -10.3% | [5] 17.8% | [6] 7.45%

CC(=O)SC12CCCN1C(=O)C1(SC(C)=O)CCCN1C2=O (stereo unspecified)
inactive: [1] 40.5% | [2] 26.4% | [3] 45.2% | [4] -28.9% | [5] 3.3% | [6] 37%

C=C1CCC2[C@@H](CCC3[C@]2(C)CCC[C@]3(C)C(=O)OC)[C@@H]1CC=O (stereo partly specified)
inactive: [1] 11.4% | [2] 10.2% | [3] 9.25% | [4] 23.4% | [5] 9.5% | [6] 14.8%

COc1ccc2c3c([nH]c2c1)C(C)N(S(=O)(=O)c1ccccc1)CC3 (stereo unspecified)
inactive: [1] -8.1% | [2] -0.9% | [3] -2.65% | [4] -4.9% | [5] 8.45% | [6] 5.7%

COc1cc2c(cc1O)C(=O)CCC(C(=O)O)=C2
inactive: [1] 14.2% | [2] -12.8% | [3] 3.65% | [4] -14.8% | [5] 2% | [6] 14.6%

COc1ccc(CC(=O)O)cc1OC
inactive: [1] 23.9% | [2] 0.55% | [3] 17.6% | [4] -24.4% | [5] -5.95% | [6] 23.9%

CSc1c(C)c(C)nn1-c1ccccc1
inactive: [1] -8.35% | [2] -7.6% | [3] 9.45% | [4] -1.4% | [5] 1.35% | [6] -5.75%

O=C(CCCn1cnc([N+](=O)[O-])n1)NCCCn1ccnc1[N+](=O)[O-]
inactive: [1] -26.2% | [2] -19.7% | [3] -26.1% | [4] -3.45% | [5] -34.8% | [6] -7.8%

CC(=O)OC1CCC2(C)C(CCC3C2CC(OC(C)=O)C2(C)C(C(C)CCC(c4ccccc4)c4ccccc4)CCC32)C1 (stereo unspecified)
inactive: [1] 9.1% | [2] -20.4% | [3] 1.1% | [4] 14.9% | [5] 0.15% | [6] -1.55%

Nc1nc(SSc2nc(N)nc3c2ncn3C2OC(CO)C(O)C2O)c2ncn(C3OC(CO)C(O)C3O)c2n1 (stereo unspecified)
inactive: [1] 1.4% | [2] -5.8% | [3] 3.9% | [4] -34% | [5] 9.45% | [6] -1.3%

O=C(CCc1cc(-c2ccccc2)nc(=S)[nH]1)Nc1ccccc1[N+](=O)[O-]
inactive: [1] 10% | [2] -8.05% | [3] 9% | [4] 29.6% | [5] 15.5% | [6] 7.25%

Cc1cccc(C)c1NC(=S)/N=C/C1=C(O)c2ccccc2C1=O
inactive: [1] -36.8% | [2] -17.2% | [3] -10.2% | [4] 13.8% | [5] -7.5% | [6] 23.6%

O=C(C[n+]1ccncc1)c1ccccc1
inactive: [1] -20.8% | [2] -18.7% | [3] -6.35% | [4] -6.25% | [5] -10.2% | [6] 2.65%

O=C(O)c1cc2cc(S(=O)(=O)O)ccc2cc1O
inactive: [1] 4% | [2] -0.95% | [3] -6.9% | [4] -25.2% | [5] -11.8% | [6] 30.4%

NCCCNCCCCN1CCOC1=O
inactive: [1] 2.8% | [2] 1.65% | [3] -3.1% | [4] -6.6% | [5] -11.3% | [6] -17.9%

CC(C)=CCN(N=O)c1ncnc2nc[nH]c12
inactive: [1] -10.1% | [2] 31.1% | [3] -24.8% | [4] -2.5% | [5] 18.9% | [6] 9.85%

COC(=O)CC#N
inactive: [1] -13.3% | [2] 4.9% | [3] 10.1% | [4] -2.75% | [5] -1.2% | [6] -13.3%

NNC(=O)C(=O)N/N=C(/CC1(O)C(=O)Nc2ccccc21)c1ccc(Cl)cc1Cl (stereo unspecified)
inactive: [1] -0.9% | [2] 4% | [3] -15.9% | [4] -53.4% | [5] 0.75% | [6] -1.95%

CCN(CC)C(=O)Cc1ccc2c3c(cccc13)CC2
inactive: [1] -2.45% | [2] -2.05% | [3] -1.75% | [4] -0.75% | [5] 1.6% | [6] 11.6%

N#CCc1ccccc1-c1ccccc1
inactive: [1] 2.45% | [2] -8.2% | [3] 11.4% | [4] -45.5% | [5] 5.6% | [6] -9.75%

O=C(O)COCC(=O)N(CCOCCN(Cc1ccccc1)C(=O)COCC(=O)O)Cc1ccccc1
inactive: [1] -18.4% | [2] 0.75% | [3] 7.25% | [4] 26.6% | [5] 0.7% | [6] 4.1%

N#CC(C#N)=C1C=CC=CC=C1
inactive: [1] 14.2% | [2] 5% | [3] 0.85% | [4] -11.4% | [5] 8.75% | [6] -4.4%

CN(/N=C1\C(=O)Nc2ccccc21)c1ccccc1
inactive: [1] 4.65% | [2] -3.15% | [3] 13.6% | [4] -37.9% | [5] 3.85% | [6] 17.6%

COC(=O)CCNCCSC(=O)c1ccccc1
inactive: [1] 23.5% | [2] -9.1% | [3] -6% | [4] 12.9% | [5] 8.55% | [6] 4.6%

CCCCCCCSC#N
inactive: [1] -7.6% | [2] 20.9% | [3] -1.9% | [4] -22.4% | [5] 9.75% | [6] 29.6%

CCOC(=O)c1ccc(NC(=O)/C=C/c2ccccc2)cc1
inactive: [1] -4.55% | [2] 11.4% | [3] 17.4% | [4] -24.3% | [5] 30.1% | [6] 6.3%

O=C(N/N=C(\C1=Nc2ccc(Cl)cc2NC1O)C(O)/C=C/c1ccccc1)c1ccncc1 (stereo unspecified)
inactive: [1] 17.6% | [2] 3.95% | [3] -8.8% | [4] -20.7% | [5] -4% | [6] 7.7%
